# Experimental data published in PubChem BioAssay (NCATS).
# Values joined by “and” are separate entries in the source; they are usually repeats but may differ in a detail not shown here. Equal entries are not always repeated. Results filed as inconclusive are left out. A call without a number means that no potency is given here. Active and inactive are the calls of the source. Unless noted, calls come from the whole dose curve; as a rule, active = well fitted curve in the direction sought with a large enough effect; inconclusive = small, poorly fitted or top-dose-only effect, or another doubt; inactive = no such curve, though single readings can be large; an effect the other way counts as inactive or inconclusive.
# Experiments:
# [1] = target: Cytochrome P450 3A4 (Homo sapiens) (UniProt P08684); experiment: qHTS Assay for Inhibitors and Substrates of Cytochrome P450 3A4 (AID 884); conditions: recombinant CYP3A4, Luciferin-PPXE luminescence; series mostly up to 57.1 µM; note: nearly all actives have a fitted effect of over 50% in size; note: potency is the fitted concentration of half-maximal effect
# How it was run: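 20 nM human CYP3A4 with 25 uM Luciferin-PPXE (at KM) in 200 mM KPO4, preincubated 10 min with compound; NADPH regeneration started a 60 min RT reaction. Luciferin detected by luminescence, normalized to 57 uM ketoconazole as full inhibition.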
# [2] = MultiTox-Fluor Cytotoxicity Assay - LYMP1-002 - Dead Cells (AID 960); conditions: LYMP1-002 lymphoblastoid cells, dead-cell protease fluorescence; series mostly up to 46.1 µM; note: nearly all actives have a fitted effect of over 60% in size; note: potency is the fitted concentration of half-maximal effect
# How it was run: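 Human lymphoblastoid LYMP1-002 cells, 2500/well, treated 16 h at 37 C; dead-cell protease cleavage of bis-AAF-R110 read by fluorescence (485/520); normalized to DMSO and 15 uM tetraoctylammonium bromide; AC50 from Hill fit.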
# [3] = Cell Viability - LYMP2-015 (AID 971); conditions: LYMP2-015 lymphoblastoid cell viability; series mostly up to 92.2 µM; note: nearly all actives have a fitted effect of over 55% in size
# How it was run: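 LYMP2-015 human lymphoblastoid cells (2500/well) in complete medium, compound-treated 24 h at 37 C; viability read as cellular ATP by CellTiter-Glo luminescence after 30 min at room temperature. AC50 from Hill-equation fits of qHTS concentration-response data.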
# [4] = Cell Viability - LYMP2-010 (AID 981); conditions: LYMP2-010 lymphoblastoid cell viability, qHTS; series mostly up to 92.2 µM;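 note: cells exposed to compound for 24 hours at 37 °C; nearly all actives have a fitted effect of over 55% in size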
# How it was run: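 Human lymphoblastoid LYMP2-010 cells (2500/well) treated 24 h at 37 C in complete medium; viability read as intracellular ATP by CellTiter-Glo luminescence. AC50 from Hill fits of concentration-response data; tetraoctylammonium bromide positive control.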
# [5] = target: Vitamin D3 receptor (Homo sapiens) (UniProt P11473); experiment: qHTS assay for small molecule agonists of vitamin D receptor signaling (AID 588543; calls by dose curve); conditions: HEK293T VDR-UAS-bla, beta-lactamase ratio, 16 h; series mostly up to 76.8 µM
# How it was run: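 qHTS in agonist mode: compound titrations stimulate a VDR-driven β-lactamase reporter in HEK293T cells over 16 h at 37 °C. Response normalized to 50 nM 1α,25-dihydroxyvitamin D3 = 100%, DMSO = 0%; Hill fitting gives EC50 and maximal response.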
# [6] = qHTS assay for small molecule agonists of retinoid X receptor alpha signaling (AID 588544); conditions: HEK293T RXRa-UAS-bla, beta-lactamase reporter, 18 h; 530 nm emission
# [7] = target: Thyroid hormone receptor beta (Homo sapiens) (UniProt P10828); experiment: qHTS assay for small molecule agonists of thyroid hormone receptor beta signaling (AID 588545; calls by dose curve); conditions: TR-UAS-bla GripTite HEK 293, beta-lactamase ratio, agonist mode, 18 h; series mostly up to 76.7 µM
# How it was run: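 HEK 293 TR-UAS-bla; agonist mode; 18 hrs, 37 C; CCF4, ex 405/em 460 and 530 nm; norm. T3 10 nM = 100%, DMSO = 0%; Hill fit → EC50, efficacy.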
# [8] = target: Voltage-gated inwardly rectifying potassium channel KCNH2 (Homo sapiens) (UniProt Q12809); experiment: qHTS Assay for Small Molecule Inhibitors of the Human hERG Channel Activity (AID 588834); conditions: U2OS BacMam hERG, FluxOR thallium flux fluorescence; series mostly up to 92.2 µM;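 note: top concentration of the series differs between compounds; lower thallium flux fluorescence means stronger hERG block; nearly all actives have a fitted effect of over 50% in size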
# How it was run: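 Measured: FluxOR fluorescence after thallium stimulation in U2OS cells transduced with hERG by baculovirus. Compounds pre-incubated around 10 min; medium Opti-MEM with 2% FCS. AC50 from Hill equation.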
# [9] = qHTS assay for small molecule agonists of the antioxidant response element (ARE) signaling pathway measured by Nrf2-dependant transcriptional activity (AID 720636; active = well fitted curve in the direction sought with a large enough effect in the repeat runs; an effect the other way counts as inactive or inconclusive; note: potency is the fitted concentration of half-maximal effect;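 for activation: HepG2 cells with an ARE-driven luciferase reporter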); conditions: ARE-luc HepG2, Nrf2 luciferase reporter, 16 h; series mostly up to 92.4 µM
# How it was run: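 Cells: ARE-luc HepG2 with Nrf2-responsive luciferase. Medium contained 1% dialyzed FBS. Compound exposure lasted 16 hr at 37 C and 5% CO2, followed by ONE-Glo luciferase detection.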
# [10] = qHTS assay for small molecule antagonists of the retinoid-related orphan receptor gamma (ROR-gamma) signaling pathway - cell viability counter screen (AID 720652; active = well fitted curve in the direction sought with a large enough effect in the repeat runs; an effect the other way counts as inactive or inconclusive;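 note: compound exposure lasted 16 hr before ATP read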); conditions: RORgamma reporter cell line viability counter screen; series mostly up to 92.2 µM
# How it was run: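 CHO cells carrying TET-inducible ROR and RORE-luciferase reporter, plated 5 hr, then dosed with compound plus doxycycline. After 16 hr at 37 C, viability read as intracellular ATP by CellTiter-Glo luminescence.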
# [11] = qHTS assay for small molecule activators of the human pregnane X receptor (PXR) signaling pathway (AID 720659; call rule not given here); conditions: DPX-2 HepG2 CYP3A4-luciferase, 24 h; series mostly up to 92.3 µM
# [12] = Cell Viability - SH-SY5Y (AID 544); conditions: SH-SY5Y neuroblastoma cell viability; viability change, negative = cytotoxic: at 92.2 µM (top of the series); note: nearly all actives have a fitted effect of over 55% in size; note: potency is the fitted concentration of half-maximal effect
# How it was run: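 SH-SY5Y human neuroblastoma cells (1500/well) incubated 5 h, then compound-treated 40 h at 37 °C in complete medium. Viability read as intracellular ATP by CellTiter-Glo luminescence after 20 min; AC50 from Hill-equation fits of qHTS concentration-response.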
# [13] = target: Glucocorticoid receptor (Homo sapiens) (UniProt P04150); experiment: qHTS assay for small molecule agonists of glucocorticoid receptor signaling (AID 588532; active = well fitted curve in the direction sought with a large enough effect in the signal ratio, with a control signal flat; the % refers to the signal ratio); conditions: HeLa MMTV-bla, beta-lactamase ratio, agonist, 18 h; stronger effect = higher value; percent of dexamethasone control, DMSO zero
# How it was run: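 Stimulation of a glucocorticoid response element-driven beta-lactamase gene was measured in HeLa cells. Responses were scaled between DMSO basal and 0.1 uM dexamethasone, then fitted for half-maximal stimulation.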
# [14] = qHTS assay for small molecule activators of the p53 signaling pathway (AID 651743; active = well fitted activation curve with a large enough effect in the signal ratio, not every such curve was filed as active; the % refers to the signal ratio); conditions: HCT-116 p53RE-bla, beta-lactamase FRET ratio, 16 h; activation: stronger effect = higher value
# How it was run: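 Cell-based beta-lactamase reporter (p53 response elements, HCT-116 background). After a 5-hour preincubation, cells received compound for 16 hours at 37 C; substrate development ran 2 hours at room temperature.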
# [15] = qHTS assay for small molecule activators of the nuclear factor-kappa B (NF-kB) signaling pathway (AID 651749; active = well fitted activation curve with a large enough effect in the signal ratio; the % refers to the signal ratio); conditions: NF-kB-bla ME-180 cells, beta-lactamase FRET ratio, 16 h; stronger effect = higher value
# How it was run: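 Screening used 2,000 ME-180 reporter cells per well exposed to pinned compound (23 nL) or DMSO; after 16 hr at 37C, beta-lactamase expression under NF-kB control was assessed through FRET.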
# [16] = qHTS assay for small molecule disruptors of the mitochondrial membrane potential - 1 hr assay (AID 651754; calls by dose curve; note: nearly all actives have a fitted effect of over 35% in size; note: potency is the fitted concentration of half-maximal effect); conditions: series mostly up to 92.2 µM
# How it was run: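 HepG2 cells, attached overnight, were exposed to compound for 1 hr at 37C, then stained 30 min with a potentiometric dye. Ratio of red aggregate (590nm) to green monomer (535nm) fluorescence reports membrane potential; collapse shifts signal toward green.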
# [17] = target: Nuclear receptor ROR-gamma (Homo sapiens) (UniProt P51449); experiment: qHTS assay for small molecule antagonists of the retinoid-related orphan receptor gamma (ROR-gamma) signaling pathway (AID 651802); conditions: ROR-gamma antagonist cell reporter assay; series mostly up to 92.2 µM; note: nearly all actives have a fitted effect of over 60% in size; note: potency is the fitted concentration of half-maximal effect
# How it was run: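 CHO cells with TET-inducible ROR-gamma and RORE-luciferase reporter, dosed then doxycycline-induced. After 16 h at 37C, One-Glo luminescence read; decreased signal indicates antagonism.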
# [18] = Cell Viability - Hek293 (AID 427;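 active = compounds whose dose-response curve shows a full or clear partial loss of cell viability, called from curve shape rather than a numeric limit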;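 note: potency is the fitted concentration of half-maximal effect; cells exposed to compound for 40 hours at 37 °C before reading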); conditions: qHTS
# How it was run: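 AC50 values derive from Hill-modelled concentration-response of ATP-based luminescence, normalized between DMSO-only and 100 uM tamoxifen controls. Cells were exposed in complete culture medium for 40 hr at 37 °C before detection.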
# [19] = Cell Viability - SK-N-SH (AID 435; calls by dose curve;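 note: potency is the fitted concentration of half-maximal effect; compound exposure lasted 40 h at 37 °C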); conditions: SK-N-SH neuroblastoma cell viability qHTS
# How it was run: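 Cells seeded at 1500 per well and incubated 5 hr at 37 °C. Compound added, then 40 hr at 37 °C. CellTiter-Glo added, 20 min at room temperature, luminescence read.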
# [20] = Cell Viability - Jurkat (AID 426;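 active = dose-dependent loss of cell ATP signal giving a full or clear fitted curve, ranked by lower potency value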;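 note: potency is the fitted concentration of half-maximal effect; cells exposed to compound for 40 hours at 37 °C before ATP read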); conditions: qHTS
# How it was run: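 Jurkat (Clone E6-1) cells, 5000/well in complete medium, exposed to compounds for 40 hr at 37C; intracellular ATP measured by CellTiter-Glo luminescence after 20 min at room temperature. AC50 from Hill fits.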
# Vitamin D3 receptor (Homo sapiens), sequence (P11473 whole entry, looked up): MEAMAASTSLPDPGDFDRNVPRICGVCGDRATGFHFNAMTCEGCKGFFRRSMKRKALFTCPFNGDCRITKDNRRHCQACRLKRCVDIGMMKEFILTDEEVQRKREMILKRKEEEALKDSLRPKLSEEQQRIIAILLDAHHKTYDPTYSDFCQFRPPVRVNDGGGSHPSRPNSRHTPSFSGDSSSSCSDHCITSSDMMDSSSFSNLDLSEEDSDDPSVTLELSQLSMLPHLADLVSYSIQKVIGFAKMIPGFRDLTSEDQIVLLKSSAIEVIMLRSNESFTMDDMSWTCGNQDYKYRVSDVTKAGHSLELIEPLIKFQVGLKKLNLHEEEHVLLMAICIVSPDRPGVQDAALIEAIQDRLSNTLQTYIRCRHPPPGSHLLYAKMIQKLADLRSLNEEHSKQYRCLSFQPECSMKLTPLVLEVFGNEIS
# Glucocorticoid receptor (Homo sapiens), sequence (P04150 whole entry, looked up): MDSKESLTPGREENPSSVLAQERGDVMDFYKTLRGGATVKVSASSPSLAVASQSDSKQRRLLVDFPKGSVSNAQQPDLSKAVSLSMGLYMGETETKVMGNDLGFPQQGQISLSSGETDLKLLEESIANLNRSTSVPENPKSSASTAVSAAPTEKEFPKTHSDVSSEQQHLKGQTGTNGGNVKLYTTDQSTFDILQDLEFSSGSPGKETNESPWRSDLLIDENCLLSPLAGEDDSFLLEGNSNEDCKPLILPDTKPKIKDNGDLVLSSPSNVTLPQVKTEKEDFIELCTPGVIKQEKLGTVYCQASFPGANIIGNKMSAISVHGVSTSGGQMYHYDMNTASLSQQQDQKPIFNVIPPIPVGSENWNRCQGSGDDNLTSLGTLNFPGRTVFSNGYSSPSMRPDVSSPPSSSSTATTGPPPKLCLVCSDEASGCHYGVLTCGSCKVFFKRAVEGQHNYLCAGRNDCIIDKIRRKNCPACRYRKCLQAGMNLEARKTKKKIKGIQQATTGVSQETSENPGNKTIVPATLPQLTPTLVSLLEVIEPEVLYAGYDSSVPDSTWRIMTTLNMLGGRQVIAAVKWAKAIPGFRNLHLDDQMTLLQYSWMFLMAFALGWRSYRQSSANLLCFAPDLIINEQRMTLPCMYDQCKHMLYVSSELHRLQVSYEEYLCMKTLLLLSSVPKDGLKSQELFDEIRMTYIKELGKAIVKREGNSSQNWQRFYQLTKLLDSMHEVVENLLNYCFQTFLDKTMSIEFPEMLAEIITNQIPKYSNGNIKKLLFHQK
# Voltage-gated inwardly rectifying potassium channel KCNH2 (Homo sapiens), sequence (Q12809 whole entry, looked up): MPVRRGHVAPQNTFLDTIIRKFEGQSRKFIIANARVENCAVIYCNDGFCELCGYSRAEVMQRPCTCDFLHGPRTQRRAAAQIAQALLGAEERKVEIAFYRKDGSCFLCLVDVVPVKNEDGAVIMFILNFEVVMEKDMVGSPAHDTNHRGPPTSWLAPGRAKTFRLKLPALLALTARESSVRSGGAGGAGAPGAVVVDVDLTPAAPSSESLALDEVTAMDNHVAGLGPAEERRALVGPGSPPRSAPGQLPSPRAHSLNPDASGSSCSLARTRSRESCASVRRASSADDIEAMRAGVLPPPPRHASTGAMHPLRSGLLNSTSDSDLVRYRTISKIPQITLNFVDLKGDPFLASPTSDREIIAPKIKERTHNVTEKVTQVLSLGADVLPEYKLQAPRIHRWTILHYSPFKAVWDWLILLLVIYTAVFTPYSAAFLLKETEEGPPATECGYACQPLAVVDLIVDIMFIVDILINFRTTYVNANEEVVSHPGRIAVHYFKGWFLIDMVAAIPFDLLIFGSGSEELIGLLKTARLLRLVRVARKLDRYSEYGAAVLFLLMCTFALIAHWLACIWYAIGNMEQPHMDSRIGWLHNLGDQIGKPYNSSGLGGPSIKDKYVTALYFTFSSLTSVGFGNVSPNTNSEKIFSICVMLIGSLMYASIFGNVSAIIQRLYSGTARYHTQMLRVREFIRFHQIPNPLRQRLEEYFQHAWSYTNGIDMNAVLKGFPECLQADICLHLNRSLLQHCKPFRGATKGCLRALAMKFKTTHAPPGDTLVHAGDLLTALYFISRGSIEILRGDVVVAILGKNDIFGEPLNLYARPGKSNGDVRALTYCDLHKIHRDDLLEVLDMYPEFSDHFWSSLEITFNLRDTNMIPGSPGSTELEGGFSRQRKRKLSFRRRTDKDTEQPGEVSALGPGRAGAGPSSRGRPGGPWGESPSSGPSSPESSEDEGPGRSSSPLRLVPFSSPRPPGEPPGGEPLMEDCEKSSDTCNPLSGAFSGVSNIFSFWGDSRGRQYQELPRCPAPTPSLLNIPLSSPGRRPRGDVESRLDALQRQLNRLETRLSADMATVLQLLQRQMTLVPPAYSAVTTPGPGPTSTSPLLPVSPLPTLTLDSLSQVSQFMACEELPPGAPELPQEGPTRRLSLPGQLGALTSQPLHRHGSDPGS
# Nuclear receptor ROR-gamma (Homo sapiens), sequence (P51449 whole entry, looked up): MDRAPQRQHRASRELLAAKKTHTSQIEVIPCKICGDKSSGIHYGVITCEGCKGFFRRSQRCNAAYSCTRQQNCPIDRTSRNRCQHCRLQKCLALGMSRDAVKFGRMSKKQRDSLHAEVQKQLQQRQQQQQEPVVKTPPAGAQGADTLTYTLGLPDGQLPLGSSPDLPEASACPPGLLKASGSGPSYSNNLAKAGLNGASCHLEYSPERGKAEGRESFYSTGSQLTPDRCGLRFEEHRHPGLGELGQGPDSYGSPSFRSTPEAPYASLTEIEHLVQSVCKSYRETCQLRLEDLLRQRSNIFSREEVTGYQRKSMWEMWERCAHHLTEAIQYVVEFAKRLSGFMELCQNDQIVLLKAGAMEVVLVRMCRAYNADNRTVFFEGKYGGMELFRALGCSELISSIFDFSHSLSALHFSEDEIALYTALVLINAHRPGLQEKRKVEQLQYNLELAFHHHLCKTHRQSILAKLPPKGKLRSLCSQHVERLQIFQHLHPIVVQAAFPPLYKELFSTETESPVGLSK
# Cytochrome P450 3A4 (Homo sapiens), sequence (P08684 whole entry, looked up): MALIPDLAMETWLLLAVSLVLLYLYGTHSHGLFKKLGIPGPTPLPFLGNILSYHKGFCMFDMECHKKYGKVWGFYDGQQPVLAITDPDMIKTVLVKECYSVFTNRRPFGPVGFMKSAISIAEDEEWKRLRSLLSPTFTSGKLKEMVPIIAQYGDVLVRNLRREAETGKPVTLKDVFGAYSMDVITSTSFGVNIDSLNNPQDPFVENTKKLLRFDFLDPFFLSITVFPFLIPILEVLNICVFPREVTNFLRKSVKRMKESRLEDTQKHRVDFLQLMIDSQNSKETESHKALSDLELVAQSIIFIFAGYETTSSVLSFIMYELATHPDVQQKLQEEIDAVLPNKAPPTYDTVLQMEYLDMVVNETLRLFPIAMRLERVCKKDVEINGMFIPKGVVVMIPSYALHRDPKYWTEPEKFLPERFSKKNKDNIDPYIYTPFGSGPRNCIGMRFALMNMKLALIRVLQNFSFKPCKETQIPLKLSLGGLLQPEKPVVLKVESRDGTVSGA
# Thyroid hormone receptor beta (Homo sapiens), sequence (P10828 whole entry, looked up): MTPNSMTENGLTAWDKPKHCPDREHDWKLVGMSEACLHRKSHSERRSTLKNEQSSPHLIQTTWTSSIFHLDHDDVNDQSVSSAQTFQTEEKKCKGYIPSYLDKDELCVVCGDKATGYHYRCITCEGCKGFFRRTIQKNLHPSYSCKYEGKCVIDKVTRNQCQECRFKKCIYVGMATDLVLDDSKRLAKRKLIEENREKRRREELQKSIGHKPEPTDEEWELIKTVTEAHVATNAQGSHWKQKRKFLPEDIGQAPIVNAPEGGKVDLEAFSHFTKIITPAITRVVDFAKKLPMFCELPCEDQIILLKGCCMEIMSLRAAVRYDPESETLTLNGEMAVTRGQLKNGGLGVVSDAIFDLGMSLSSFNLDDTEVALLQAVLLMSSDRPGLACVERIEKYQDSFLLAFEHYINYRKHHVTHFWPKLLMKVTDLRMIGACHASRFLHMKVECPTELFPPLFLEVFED
smiles,measurement,setting,value
Oc1cc(Cl)cc(Cl)c1Cl,Potency,[1],inactive
same,Potency,[2],inactive
same,Potency,[3],inactive
same,Potency,[4],inactive
same,Potency,[5],inactive
same,max response,[6],0.211%
same,Potency,[7],inactive
same,Potency,[8],inactive
same,Potency,[9],inactive
same,Potency,[10],inactive
same,outcome,[11],inactive
O=[N+]([O-])c1cc(Cl)c(Cl)c(Cl)c1Cl,Potency,[12],31.6 µM (active)
same,Potency,[1],inactive
same,Potency,[2],25.1 µM (active)
same,activation,[13],0.473% (inactive)
same,Potency,[5],inactive
same,Potency,[7],inactive
same,Potency,[8],inactive
same,activation,[14],0.035% (inactive)
same,activation,[15],-0.62% (inactive)
same,Potency,[16],inactive
same,Potency,[17],33.5 µM (active)
same,Potency,[9],37.6 µM (active)
same,outcome,[11],inactive
NC(=O)Nc1nc2ccccc2[nH]1,Potency,[18],> 92 µM (inactive)
same,Potency,[19],> 92 µM (inactive)
same,Potency,[12],inactive
same,Potency,[1],inactive
same,Potency,[3],inactive
same,Potency,[4],inactive
same,Potency,[5],inactive
same,max response,[6],-1.01%
same,Potency,[8],inactive
same,activation,[14],-0.426% (inactive)
same,activation,[15],-0.124% (inactive)
same,Potency,[16],inactive
same,Potency,[17],inactive
same,Potency,[9],inactive
same,Potency,[10],inactive
O=C1OC(=O)c2ccccc21,Potency,[18],> 92 µM (inactive)
same,Potency,[19],> 92 µM (inactive)
same,Potency,[1],inactive
same,Potency,[2],inactive
same,Potency,[3],inactive
same,Potency,[4],inactive
same,activation,[13],8.87% (inactive)
same,Potency,[5],inactive
same,max response,[6],-8.02%
same,Potency,[8],inactive
same,activation,[14],-3.66% (inactive)
same,activation,[15],0.114% (inactive)
same,Potency,[16],inactive
same,Potency,[9],inactive
same,Potency,[10],inactive
same,outcome,[11],inactive
Cc1cc2nc(N)sc2cc1C,Potency,[18],> 92 µM (inactive)
same,Potency,[19],> 92 µM (inactive)
same,Potency,[12],inactive
same,Potency,[1],15.8 µM (active)
same,Potency,[2],inactive
same,Potency,[3],inactive
same,Potency,[4],inactive
same,activation,[13],-1.47% (inactive)
same,Potency,[5],inactive
same,max response,[6],-11.8%
same,Potency,[7],inactive
same,Potency,[8],inactive
same,activation,[14],-2.08% (inactive)
same,activation,[15],-0.263% (inactive)
same,Potency,[16],inactive
same,Potency,[17],inactive
same,Potency,[10],inactive
O=C=Nc1ccc(Cl)c(Cl)c1,Potency,[18],38.9 µM (active)
same,Potency,[1],inactive
same,Potency,[2],inactive
same,activation,[13],5.86% (inactive)
same,Potency,[5],inactive
same,Potency,[8],inactive
same,activation,[15],7.4% (inactive)
same,Potency,[16],4.22 µM (active)
same,Potency,[17],33.5 µM (active)
same,Potency,[9],inactive
same,outcome,[11],inactive
O=Nc1ccc(Nc2ccccc2)cc1,Potency,[20],3.86 µM (active)
same,Potency,[18],30.8 µM (active)
same,Potency,[19],11.5 µM (active)
same,Potency,[12],2.51 µM (active)
same,Potency,[7],inactive
same,Potency,[8],inactive
same,activation,[15],-1.21% (inactive) and -2.86% (inactive)
same,Potency,[16],inactive
CCN(CC)c1ccc(N)cc1,Potency,[20],44 µM (active)
same,"viability change, negative = cytotoxic",[12],-88.7% (active)
same,Potency,[2],inactive
same,activation,[13],8.72% (inactive)
same,Potency,[5],inactive
same,activation,[14],11.7% (inactive)
same,activation,[15],0.867% (inactive)
same,Potency,[16],29.8 µM (active)
same,Potency,[17],37.6 µM (active)
same,Potency,[10],inactive
